Hits are enriched below; roughly 21% of the tested compounds scored in any of these assays.
Pf growth 48h: inhibits P. falciparum growth in the first generation, 48 h. P. falciparum luciferase growth in erythrocytes, 48 h. Potency, µM (top dose mostly 28.7 µM), for inactives: at the top dose activity change, negative = inhibition, most hits filed as inhibitors. 310,000 compounds, 5.9% hits. AID 504832; further: potency means the concentration at half of the fitted maximal effect; on the % scale 0 is the no-effect control and ±100 the full control effect
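Growth was read as firefly luciferase luminescence after a 48 h, 37 C, 5% CO2 exposure of compounds to reporter-bearing P. falciparum cultures (0.1% parasitemia, 2% hematocrit final) in Albumax-supplemented RPMI 1640.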
Shiga toxin inh: Shiga toxin inhibition; Vero cells, Shiga toxin protein synthesis inhibition reporter; inhibition, % at 38.7 µM; 290,000 compounds, 9.2% hits; in the data active means inhibition mostly above about 28%, no sharp cut-off; inactive means mostly below about 43%; further: 0% is about no effect
HCV inh: HCV inhibition. Huh7.5.1 HCVcc-Cre infection, luciferase reporter, 44 h. AID 651820. Potency, µM (doses to about 41.8 µM), for the others: at the top dose activity change, negative = inhibition, actives largely listed as inhibitors. 340,000 compounds, 3.4% hits; further: potency means the concentration at half of the fitted maximal effect; on the % scale 0 is the no-effect control and ±100 the full control effect
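Reporter virus HCVcc-Cre (~0.5 moi) infects cells exposed to compound; seeding density 1,000 cells/well with 4 h settling beforehand. Luminescence, 15 sec read, taken 44 h post-infection following a 15 min RT substrate incubation.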
CHX counter: counter-screen hit for Shiga toxin inhibitors, cycloheximide; max response, %; cell reporter, cycloheximide protein synthesis inhibition counterscreen; 300,000 compounds, 12% hits; AID 2314; in the data active means max response mostly above about 13%, no sharp cut-off; inactive means mostly below about 14%; further: read at 38.3 µM for the half of the compounds with a filed dose; 0% is about no effect
Pf growth 96h: P. falciparum growth inhibition at 96 hour, primary screen for plastid delayed-death inhibitors; P. falciparum luciferase reporter growth, 96 h; AID 504834; Potency, µM (highest dose often 28.7 µM), inactives show at the top dose activity change, negative = inhibition, usual class: inhibitors; 320,000 compounds, 6.9% hits; further: potency means the concentration at half of the fitted maximal effect; on the % scale 0 is the no-effect control and ±100 the full control effect
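Cell-based qHTS: luciferase-tagged P. falciparum in erythrocytes (2% hematocrit, 0.05% parasitemia final) incubated with compounds for 96 hours, 37 C, 5% CO2; luciferase detection reagent then added and luminescence measured.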
AMA1-RON2 inh: AMA1-RON2 (P. falciparum) interaction inhibition; AlphaScreen AMA1-biotinylated RON2 peptide binding; AID 720542; Potency, µM (top dose mostly 58.2 µM), without a hit: at the top dose activity change, negative = inhibition, most hits filed as inhibitors; 360,000 compounds, 0.2% hits;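 further: potency means the concentration at half of the fitted maximal effect; 0% = vehicle wells and -100% = peptide control; nearly all actives have a fitted effect of over 45% in size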
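AMA1 (3D7) with his tag at 25 nM final met compounds first, then biotinylated RON2 peptide at 25 nM; detection used donor plus acceptor beads, 10 µg/mL apiece, read by AlphaScreen after 30 min at room temperature.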
* = called active by the depositor; [ ] = dose if it differs, or a comment. Unless noted, the call rests on the fitted dose curve; in most records, active means well fitted curve in the direction sought with a large enough effect; inconclusive means small, poorly fitted or top-dose-only effect, or another doubt; inactive means no such curve, though single readings can be large; an effect the other way counts as inactive or inconclusive.

`O=C(CC1(CC(=O)N2CCOCC2)CCCC1)Nc1ccc(F)cc1` gave HCV inh -9% and AMA1-RON2 inh -15%.
For Cc1ccc(C(=O)c2ccc(N3CCOCC3)c(F)c2)cc1 the results were Pf growth 48h 87%, Shiga toxin inh 66*, HCV inh -4%, CHX counter 62*, Pf growth 96h 7% and AMA1-RON2 inh 23%.
`Cc1c(C)c2ccc(OCC(=O)Nc3cccnc3)cc2oc1=O` gave Pf growth 48h 35%, Shiga toxin inh 7, HCV inh inconclusive, CHX counter 16, Pf growth 96h -4% and AMA1-RON2 inh -5%.
CCc1cccc(C)c1NC(=O)Nc1ccc2c(c1)OCO2 was read as Pf growth 48h 15%, Shiga toxin inh 23, HCV inh 31%, CHX counter 7, Pf growth 96h 57% and AMA1-RON2 inh -2%.
For CC(C)n1c(SCC(=O)Nc2ccc3c(c2)OCO3)nc2c1c(=O)n(C)c(=O)n2C the results were Pf growth 48h -15%, Shiga toxin inh -6, HCV inh inconclusive, CHX counter -4, Pf growth 96h -5% and AMA1-RON2 inh -1%.
For CCOc1ccc(CCNC(=O)CN2C(=O)NC3(CCCC3)C2=O)cc1OCC the results were Pf growth 48h 9%, Shiga toxin inh 21, HCV inh -3%, CHX counter -5, Pf growth 96h 17% and AMA1-RON2 inh -12%.
`CCc1ccc(CN(C)C(=O)c2cc(COc3cccc(C(F)(F)F)c3)on2)nc1` gave Pf growth 48h inconclusive, Shiga toxin inh 39, HCV inh inconclusive, CHX counter 14, Pf growth 96h inconclusive and AMA1-RON2 inh 33%.
`Cc1c(C(=O)N2CCN(c3ccccn3)CC2)oc2ccccc12` gave Pf growth 48h 8.3µM*, Shiga toxin inh 67*, HCV inh -20%, CHX counter 20* and AMA1-RON2 inh 14%.
Screening CC[C@]1(c2ccccc2OC)ON(c2ccccc2C(F)(F)F)C1=O returned Pf growth 48h 0.52µM*, HCV inh inconclusive, Pf growth 96h 0.41µM* and AMA1-RON2 inh 36%.
For CN(Cc1ccccc1)C(=O)c1ccc2c(c1)OCO2 the results were Pf growth 48h 16%, Shiga toxin inh 16, HCV inh 13%, CHX counter 15*, Pf growth 96h inconclusive and AMA1-RON2 inh 2%.
`Cc1cc(/C=C2/C(=N)N3C(c4ccccc4)=CSC3=NC2=O)c(C)n1-c1ccccc1` gave Pf growth 48h 19%, Shiga toxin inh -6, HCV inh -30%, CHX counter 20*, Pf growth 96h 0% and AMA1-RON2 inh 0%.
Screening CCc1c(C(=O)c2ccc(Cl)cc2)oc2c(C)c3oc(=O)cc(C)c3cc12 returned Pf growth 48h 5%, Shiga toxin inh 2, HCV inh 1%, CHX counter -3, Pf growth 96h 4% and AMA1-RON2 inh 0%.
`Cc1ccc(C(=O)OCn2ncc(Cl)c(Cl)c2=O)cc1` gave Pf growth 48h inconclusive, Shiga toxin inh -30, HCV inh 2.5µM*, CHX counter -11, Pf growth 96h inconclusive and AMA1-RON2 inh 21%.
Screening C/C(=N\NC(=O)c1ccccc1C)c1cccc([N+](=O)[O-])c1 returned Shiga toxin inh 10, HCV inh 1%, CHX counter 10, Pf growth 96h -17% and AMA1-RON2 inh 1%.
Cc1c(C)c2ccc(OCC(=O)Nc3ccc(S(N)(=O)=O)cc3)c(C)c2oc1=O was read as Pf growth 48h 28%, Shiga toxin inh -4, HCV inh -15%, CHX counter 12, Pf growth 96h inconclusive and AMA1-RON2 inh 1%.
For Cc1oc(-c2ccccc2)cc1C(=O)Nc1cccc2ccccc12 the results were Pf growth 48h 0%, Shiga toxin inh 13, HCV inh inconclusive, CHX counter 16*, Pf growth 96h 0% and AMA1-RON2 inh -6%.
Screening CC(C)c1csc(CN2CCC(C(=O)Nc3cccc(-c4ccco4)c3)CC2)n1 returned AMA1-RON2 inh -16%.
For O=C(Cn1cnc([N+](=O)[O-])c1)Nc1ccc(Cl)cc1Cl the results were AMA1-RON2 inh -2%.
`CCC(NC(=O)c1cc(COc2ccc(Cl)cc2OC)on1)c1ccncc1` (configuration not stated) gave Pf growth 48h 9%, Shiga toxin inh 76*, CHX counter 38*, Pf growth 96h -5% and AMA1-RON2 inh 8%.
`CCOC(=O)C1(Cc2cccc(OC)c2)CCCN(S(=O)(=O)CC)C1` (configuration not stated) gave Pf growth 48h -7%, Shiga toxin inh 6, HCV inh 6%, CHX counter 1, Pf growth 96h inconclusive and AMA1-RON2 inh -4%.
`COc1ccc2oc(=O)c(C(=O)Nc3ccccc3C)cc2c1` gave Pf growth 48h 45%, HCV inh 9%, CHX counter 34*, Pf growth 96h 0% and AMA1-RON2 inh -1%.
For COc1ccc(N(C(=O)c2snc(C(N)=O)c2N)C(C(=O)NC2CCCC2)c2cc(OC)ccc2OC)c(OC)c1 (configuration not stated) the results were Pf growth 48h 1.9µM*, Shiga toxin inh 15, HCV inh inconclusive, CHX counter -2, Pf growth 96h -10% and AMA1-RON2 inh 12%.
Screening CCOC(=O)C1(C)CCCN(C(=O)c2cc(F)ccc2C)C1 (configuration not stated) returned AMA1-RON2 inh -10%.
`COc1cccc(CC(=O)OCC(=O)Nc2c(C)nn(-c3ccccc3)c2C)c1` gave Pf growth 48h inconclusive, HCV inh 7%, Pf growth 96h 2% and AMA1-RON2 inh 1%.
For O=C(COc1ccccc1Cl)NNC(=O)c1ccc(-n2cncn2)c([N+](=O)[O-])c1 the results were Pf growth 48h -10%, HCV inh 8%, Pf growth 96h -11% and AMA1-RON2 inh 104%.
O=[N+]([O-])c1cccc2ccc(/C=C/c3ccc(Cl)cc3)nc12 was read as Pf growth 48h 6%, Shiga toxin inh 137*, HCV inh inconclusive, CHX counter 45*, Pf growth 96h inconclusive and AMA1-RON2 inh inconclusive.
Screening COc1ccc(N2CCN(C(=O)CN3CCN(c4nc(-c5ccc(F)cc5)cs4)CC3)CC2)cc1 returned Pf growth 48h inconclusive, Shiga toxin inh -2, HCV inh inconclusive, CHX counter -2, Pf growth 96h 22% and AMA1-RON2 inh -7%.
`Cc1cccc(C(=O)Oc2ccc(/C=N/NC(=O)c3ccncc3)cc2)c1` gave Pf growth 48h 12µM*, Shiga toxin inh 28, HCV inh -11%, CHX counter 12, Pf growth 96h 12µM* and AMA1-RON2 inh 13%.
